# In ChEMBL document CHEMBL5308541, “MAIP: An Open-Source Tool to Enrich High-Throughput Screening Output and Identify Novel, Druglike Molecules with Antimalarial Activity” (ACS Med Chem Lett, 2023):
# The campaign covered roughly 150,000 compounds. About 540 (0.36%) showed an effect of 50% or more. Many of the other results were omitted from the sample, so strong results are more common in it than they were.
# System: Plasmodium falciparum
# Assay: Primary screen in NF54 nanoGlo assay, in single point, at 2uM, 72h; a lower Z score goes with more inhibition
# Assay type: functional, Erythrocyte
# Conditions: timepoint 72 hour
Structure (SMILES),% Inhibition [%],Z score
Cc1ocnc1CNC[C@H](O)c1ccc(Cl)c(Cl)c1,94,-18.67
Cn1nc(C(=O)Nc2cnc(CC3CC3)nc2)cc1C(F)(F)F,1,-0.26
CCCN1CCC(Nc2cc(C)nc3ccccc23)CC1,58,-8.81
CCC(=O)N1CC[C@H](Nc2cc(C)nc3ccccc23)C1,-8,1.36
Cc1ccc2[nH]c(-c3cc4n(n3)CCN(c3ccnc(N)n3)C4)nc2c1C,84,-16.64
CN1CCC(N(C)C[C@H](Nc2ncnc3ccccc23)c2ccccc2)CC1,98,-17.15
C[C@](O)(CN1CCC(NCc2ccccc2)CC1)C(F)(F)F,-6,0.96
COc1ccccc1N1CCN(C2CCN(c3ccc(C(=O)N[C@@H](C)c4ccccc4)cc3)CC2)CC1,-11,1.99
OC1(c2ccc(Cl)cc2)CCN(C[C@@H]2CCCN3CCCC[C@H]23)CC1,82,-16.27
CC(CCO)CNc1nc(NCC(C)CCO)c2ccccc2n1 (centres undefined),1,-0.17
COCCNc1nc(N[C@@H](C)c2ccccc2)c2ccccc2n1,52,-11.2
CCNc1nc(NCc2ccccc2)c2cn[nH]c2n1,-6,1.21
CN1CCN(C2(CNc3ncc(F)c(N(C)C)n3)CCCCC2)CC1,7,-1.15
Cc1noc(-c2cccc(NC(=O)c3ccccc3-c3ncc(-c4ccccc4)o3)c2)n1,-8,1.16
CN1CCN(C[C@H]2CCCN(CC(C)(C)N3CCOCC3)C2)CC1,-20,3.47
Cc1cccc2c(-c3n[nH]c4ncnc(N)c34)c[nH]c12,-3,0.47
CC(C)CCC1CCCC1NCCCN1CCOCC1 (centres undefined),6,-1.29
CNc1cc(C)nc2cc(OC)ccc12,-6,0.97
COc1ccc2c(O)c(Br)c(C)nc2c1,75,-13.24
COc1ccc2nc3cc(Cl)ccc3c(O)c2c1,65,-9.86
COCCN1CCC[C@@]2(CCN(c3ccnc4cc(Cl)ccc34)C2)C1,99,-17.32

Structure (SMILES),% Inhibition [%],Z score
COCCN1CC[C@H](CN(C)c2ccnc3cc(Cl)ccc23)C1,98,-17
CN1CCC[C@@H]1CCNc1ncnc2cccc(F)c12,9,-1.43
COc1ccc2[nH]c(CN(Cc3cccnc3)CC3CCN(C4CCCC4)CC3)c(C)c2c1,1,-0.23
CCN(Cc1cnn(-c2cccc(Cl)c2)c1)CC1CCN(C2CCN(C)CC2)CC1,82,-14.12
CCN(Cc1[nH]c2ccc(Cl)cc2c1C)CC1CCN(C2CCN(C)CC2)CC1,85,-14.61
CCN(Cc1cccc(OC2CCCC2)c1)CC1CCN(C2CCN(C)CC2)CC1,20,-3.46
CCN(Cc1cnc(-c2ccccc2C)nc1)CC1CCN(C2CCN(C)CC2)CC1,-7,1.18
CCN(Cc1cc(F)ccc1-n1cccn1)CC1CCN(C2CCN(C)CC2)CC1,16,-2.76
Fc1ccc2ncnc(NC3CCN(C[C@H]4CCOC4)CC3)c2c1,-10,2.15
CN(CCCn1ccnc1)c1ccnc2cc(Br)ccc12,99,-17.18
COc1cccc(-c2nc3cc(C#N)ccc3[nH]2)n1,0,0.04
O[C@@]1(c2c[nH]nn2)CCN(c2ccnc3cc(Cl)ccc23)C1,44,-6.63
N#Cc1cccc(Cl)c1N1CCC(O)(CN)CC1,-3,0.43
NCC1(O)CCN(c2ccnc3cc(F)c(Cl)cc23)CC1,95,-20.37
Cn1c(NCc2ccc(N3N=C(c4ccccc4)C[C@H]3c3ccccc3)cc2)nc2ccccc21,-11,1.96
Cc1cnccc1N1CCCN(Cc2ccccc2OCCN2CCN(C)CC2)CC1,96,-19.05
C[C@H]1CCCN(CCOc2ccccc2CN2CCN(c3cccnc3)CC2)C1,-2,0.3
CN1CCN(CCOc2ccccc2CN2CC3CCC(C2)NC3)CC1 (centres undefined),-1,0.22
O=C(NC[C@@H](CN1CCCC1)C1CC1)c1ccnn1CC(F)(F)F,-1,0.12
C[C@@H](CS(C)(=O)=O)N(C)c1ncnc2cccc(F)c12,6,-1.06
C[C@H]1CCCN(CCNC(=O)c2ccc(-c3ccc4c(=O)[nH]ccc4c3)cc2)C1,67,-11.64
